Reference: the supplement of paper PMC6555819

Tests used:
Experiment in all cases: PBM binding z-score (relative to random genomic background probes); higher = stronger binding; sequences stand for … in GC…GCGATTGACAGCGTAGAATGAAGG
[1] = tested on: FXR:RXRa (NR concentration 270 nM, RXRa partner concentration 90 nM)
Outline: (§1)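 Antibodies against each partner of ligand-free nuclear receptor dimers (one per run) detected binding on custom Agilent 4×180K protein-binding microarrays after 1 h incubation. The double-stranded probes had 34-nt variable regions carrying direct-repeat seeds, single-nucleotide variants, half-site ablations and random human genomic background sequences. Binding z-scores, from regression-normalized fluorescence, use the random background probes as reference.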

[2] = tested on: LXRa:RXRa (NR concentration 270 nM, RXRa partner concentration 90 nM)
Outline: as §1

[3] = tested on: LXRa homodimer (NR concentration 270 nM)
Outline: as §1

[4] = tested on: LXRb:RXRa (NR concentration 270 nM, RXRa partner concentration 90 nM)
Outline: as §1

[5] = tested on: LXRb homodimer (NR concentration 270 nM)
Outline: as §1

[6] = tested on: PPARa:RXRa (NR concentration 270 nM, RXRa partner concentration 90 nM)
Outline: as §1

[7] = tested on: PPARg:RXRa (NR concentration 180 nM, RXRa partner concentration 90 nM)
Outline: as §1

[8] = tested on: PPARg:RXRa 270nM:90nM, anti-RXR (NR concentration 270 nM, RXRa partner concentration 90 nM)
Outline: as §1

[9] = tested on: PPARg:RXRa 30nM:10nM, anti-RXR (NR concentration 30 nM, RXRa partner concentration 10 nM)
Outline: as §1

[10] = tested on: PPARg:RXRa 90nM:30nM, anti-RXR (NR concentration 90 nM, RXRa partner concentration 30 nM)
Outline: as §1

[11] = tested on: PPARg:RXRa DBDmut IVT, anti-RXR (DBD mutation: RXRa K156A/R161A, NR concentration 270 nM, RXRa partner concentration 90 nM)
Outline: as §1

[12] = tested on: PPARg:RXRa IVT, anti-PPARg (NR concentration 270 nM, RXRa partner concentration 90 nM)
Outline: as §1

[13] = tested on: PPARg DBDmut:RXRa IVT, anti-PPARg (DBD mutation: PPARg1 K132A/R137A, NR concentration 270 nM, RXRa partner concentration 90 nM)
Outline: as §1

[14] = tested on: PPARg DBDmut IVT, anti-PPARg (DBD mutation: PPARg1 K132A/R137A, NR concentration 270 nM)
Outline: as §1

[15] = tested on: PPARg homodimer (NR concentration 180 nM)
Outline: as §1

[16] = tested on: PXR:RXRa (NR concentration 270 nM, RXRa partner concentration 90 nM)
Outline: as §1

[17] = tested on: PXR homodimer (NR concentration 270 nM)
Outline: as §1

[18] = tested on: RARa:RXR (NR concentration 270 nM, RXRa partner concentration 90 nM)
Outline: as §1

[19] = tested on: RARa homodimer (NR concentration 270 nM)
Outline: as §1

[20] = tested on: RARb:RXRa (NR concentration 270 nM, RXRa partner concentration 90 nM)
Outline: as §1

Sequence	PBM binding z-score [1]	PBM binding z-score [2]	PBM binding z-score [3]	PBM binding z-score [4]	PBM binding z-score [5]	PBM binding z-score [6]	PBM binding z-score [7]	PBM binding z-score [8]	PBM binding z-score [9]	PBM binding z-score [10]	PBM binding z-score [11]	PBM binding z-score [12]	PBM binding z-score [13]	PBM binding z-score [14]	PBM binding z-score [15]	PBM binding z-score [16]	PBM binding z-score [17]	PBM binding z-score [18]	PBM binding z-score [19]	PBM binding z-score [20]
ATCGAAAGGTCGCGAGGTGAGTATACAGAAAGGC	5.31	4.1	-0.00351	3.19	-0.0982	5.26	4.54	4.93	1.89	3.56	0.5	3.13	1.02	0.918	1.25	3.33	0.012	4.35	0.464	4.48
CTACCAAGCTGAACAAGGTCGTTGATTACTATTC	0.51	0.731	0.686	1.31	-0.0286	0.706	-0.00663	0.00986	-0.206	-0.336	0.107	-0.452	0.163	0.158	0.308	1.39	1.02	1.31	0.561	0.523
AGTCAAAGTTCATCTACGTAACGTAAGATATGCT	6.79	6.21	5.33	3.97	1.6	4.77	6.55	6.3	3.58	5.65	0.41	2.74	1.46	1.88	2.94	4.96	4.87	3.51	1.69	4.85
CGTCCAAGGTCAATGCTAGGTCAATGAAAGCATT	6.8	5.82	3.63	4.64	1.53	5.09	4.43	4.97	1.54	3.64	2.82	4.3	0.467	0.337	5.41	5.09	1.55	5.61	1.61	5.25
ATCGATAGGTCGAAGGTGAGTATACCCACCCGAA	0.952	0.85	-0.301	0.557	-0.268	2.9	4.53	5.41	3.58	5.43	-0.27	1.54	0.544	-0.0222	0.323	0.78	0.0246	2.02	-0.0833	1.76
CCTAGCAGGCCAATCTGGGTCACTCTAGGCTTGA	0.0739	0.774	-0.56	0.28	-1.07	2.36	1.46	1.75	-0.203	0.673	3.94	4.77	-0.959	-1.14	0.236	0.544	-0.524	1.17	-1.01	1.28
CCTATTGGGCCAAAAAGGTCATTGATGCCGATAA	3.69	4.37	2.45	4.04	0.266	4.6	2.25	3.39	0.941	2.81	1.89	2.64	0.177	-0.558	2.26	4.74	2.45	4.98	1.26	3.79
